# Assay outcomes deposited in PubChem BioAssay by National Center for Advancing Translational Sciences (NCATS).
# Shown are actives, neighbours in structure and some others; about 2.1% of the full set was active somewhere.
# TDP43 rescue: TDP-43 toxicity inhibition in yeast; TDP-43 expressing yeast growth rescue, BacTiter-Glo, 24 h; Potency, µM (titrated, usually from 46.1 µM), actives largely listed as activators; actives 1.8% (n = 410,000); AID 652104; further: nearly all actives have a fitted effect of over 50% in size
#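 In this qHTS, compounds that restore growth of yeast expressing TDP-43 appear as activators. Cells (OD600=0.02, galactose medium, raffinose-pregrown) are incubated with compound 24 hr at 30 deg C and growth is quantified by BacTiter-Glo.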
# aSyn yeast inh: rescues yeast growth from alpha-synuclein toxicity | actives 0.14% (n = 370,000) | Potency, µM (top dose mostly 46.1 µM), usual class: activators | Yeast expressing alpha-synuclein, growth rescue, BacTiter-Glo, 24 h; further: nearly all actives have a fitted effect of over 65% in size
#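 Galactose-induced alpha-syn yeast (OD600=0.02, raffinose-pregrown) + pinned cpd, 24 hr, 30 deg C; growth by BacTiter-Glo luminescence. Growth restoration scores as activation.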
# Abeta rescue: restores growth of yeast expressing A-beta42 peptide | Potency, µM (titrated, usually from 46.1 µM), most hits filed as activators | yeast expressing A-beta42, growth rescue, OD600, 48 h; response scale: 0% DMSO, 100% iron-clioquinol control | AID 1347071 | actives 0.063% (n = 410,000); further: nearly all actives have a fitted effect of over 55% in size
#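 Yeast growth medium received pinned compounds, then yeast cells expressing toxic A-beta were added; plates incubated at 30 C for 48 hr. Growth read as absorbance at 600 nm, normalized to DMSO and equimolar FeCl3 plus clioquinol controls.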
# FUS yeast rescue: FUS proteinopathy suppression in yeast. S. cerevisiae FUS-expressing, growth rescue, OD600, 24 h. Potency, µM (top dose mostly 76.6 µM), most hits filed as activators. actives 0.24% (n = 390,000); further: nearly all actives have a fitted effect of over 55% in size
#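 Cultures pregrown in 2.5% raffinose medium are shifted to minimal medium containing 2% galactose to express toxic FUS. Compounds are tested at several concentrations. After 24hr at 30C, growth is quantified at 600 nm absorbance.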
# Numbers stand for hits; – = inactive; ? = inconclusive; · = no result given; [ ] = another dose, or the depositor's remark. The call rests on the fitted dose curve; in most records, active means well fitted curve in the direction sought with a large enough effect; inconclusive means small, poorly fitted or top-dose-only effect, or another doubt; inactive means no such curve, though single readings can be large; an effect the other way counts as inactive or inconclusive.
SMILES,TDP43 rescue,aSyn yeast inh,Abeta rescue,FUS yeast rescue
O=C(c1ccc2c(c1)OCO2)N1CCN(S(=O)(=O)c2ccccc2)CC1,–,–,–,·
COc1ccc(-n2ncc(C(=O)NCc3ccc4c(c3)OCO4)c2C2CCN(C(=O)OC(C)(C)C)CC2)cc1,–,·,–,32µM
O=c1c2c3c(sc2nc2n1CCCS2)CCCC3,18µM,–,–,–
CC(c1ccccc1)N1CCn2c(nc3cc(NC(=O)NC4CCCCC4)ccc32)C1 (stereo unspecified),–,–,–,11.2µM
Cc1ccc(C)c(N2CCN(S(=O)(=O)c3c(C(=O)N4CCC(C)CC4)c(C)n(C)c3C)CC2)c1,–,·,–,?
O=[N+]([O-])c1ccc(/C=C2\C=Cc3ccccc32)cc1,·,–,·,·
CCCCCCOc1ccc(C(=O)O)cc1C#N,22µM,–,–,·
COc1ccc(C(=O)NCC(c2ccc(N(C)C)cc2)N2CCc3ccccc32)cc1 (stereo unspecified),–,·,–,–
O=C(NC(=S)Nc1ccc(F)cc1)C1CCCCC1,–,–,5.01µM,–
CCOc1ccccc1NC(=O)C1CCCC1,–,–,–,–
CCOc1ccccc1COC(=O)c1cccc(-n2cnnn2)c1,18µM,–,–,–
CCCCCCCCn1cc(C(C)=O)c(=O)[nH]c1=O,12.6µM,–,–,–
CCOC(=O)c1c(NC(=O)CSc2nnc(C)s2)sc2c1CCN(C)C2,–,–,–,25µM
COc1ccccc1C(=O)Nc1ccc(Br)cc1C,17.8µM,–,–,–
c1ccc(Nc2nc(NCc3ccco3)nc3nccnc23)cc1,·,–,·,·
O=C(Oc1ccc(/C=N/O)cc1)c1ccccc1,11µM,–,–,–
COc1ccc(Oc2c(Cl)cnn(-c3ccc(C(C)C)c(C)c3)c2=O)cc1,·,·,·,–
CC(=O)N1CCc2c(sc3c2c(=O)n(Cc2ccccc2)c(=O)n3Cc2cc(C)ccc2C)C1,–,·,–,–
CNC(=S)Nc1ccc(C23CC4CC(CC(C4)C2)C3)cc1,–[0.397 µM],–,7.1µM,–
O=C(COC(=O)c1nc(Cl)ccc1Cl)Nc1ccc(Cl)cc1,16µM,–,–,–
CCc1ccc(NC(=O)CSc2nnc(-c3ccccc3)n2C)cc1,·,–,·,·
COc1ccc(S(=O)(=O)Nc2cc3c4c(c2)CCN4C(=O)CC3)cc1,–,–,–,–
Cc1c(C)n(C)c2ccc(C(=O)N3CCN(c4ccccn4)CC3)cc12,–,–,–,–
CCC(=O)Nc1sc2c(c1C#N)CC(C)(CC)OC2 (stereo unspecified),11µM,·,–,–
CC1(C)Cc2c(C#N)c(NCCCO)nc(-c3ccccc3)c2CO1,12.6µM,–,–,–
SMILES,TDP43 rescue,aSyn yeast inh,Abeta rescue,FUS yeast rescue
CC(=O)c1c(N2CCOCC2)nc2ccc(Br)cc2c1-c1ccccc1,14.1µM,–,–,–
COc1cccc(CNc2nc3cc(-c4cscc4C)sc3c(=O)n2C)c1,20µM,?,–,?
CCCCCCCCN1C(=O)[C@H](CC(=O)NCCCN2CCCC2=O)C[C@@]2(C(=O)OCC)CCCC=C12,–,–,–,?
CCOc1ccc2nc(NC(=O)C3(C)CC3(Br)Br)sc2c1 (stereo unspecified),18µM,–,?,–
CC(C)C[C@H](NC(C)(C)C(=O)NC1CCCCC1)C(=O)NCC(c1ccccc1)c1ccccc1,·,·,·,–
O=C(O)c1ccc(N/N=C2/CCSc3ccc(F)cc32)cc1,10µM,–,–,–
CN(C)c1ccc(C(=O)c2ccccc2)cc1,12.6µM,–,–,–
O=c1c2c3c(sc2nc2n1CCCCC2)CCCC3,13µM,–,–,–
CCCCCCNc1ccc(/C=C/c2ccnc3ccccc23)cc1,·,–,·,·
O=[N+]([O-])c1cc(S(=O)(=O)Oc2ccccc2)ccc1Cl,11µM,–,–,·
O=C(Nc1cccc([N+](=O)[O-])c1)N1CCCc2ccccc21,11µM,–,–,–
Cc1oc(-c2cccc(Cl)c2)nc1CSCC(=O)NCc1ccccc1Cl,22µM,·,–,–
Cc1ccc(CNC(=O)Cn2c(=O)cc(-c3ccccc3)c3c(C)nn(C)c32)cc1,22µM,·,–,–
O=C(/C=C/c1ccccc1)CC(O)(c1ccccc1)C(F)(F)F (stereo unspecified),13µM,?,–,–
